# Experimental data from PubChem BioAssay AID624351 (Southern Research Specialized Biocontainment Screening …, 2012).
# The campaign covered roughly 2,400 compounds. About 1,400 (58%) were called active.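 How the source made its calls: active means inhibition of 30% or more at any tested dose; inconclusive means primary hits over the limit that were never retested; inactive means the rest.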 So high a share suggests a set chosen from earlier hits. The list shows a part of the results.
# Assay: ADP Hunter readout inhibition without MgcRacGAP – biochemical, coupled enzyme counter-screen, artefact control for MgcRacGAP inhibitor project, dose response (AID 624351);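 further: signal is the ADP detection kit reading of free GDP without any GAP enzyme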
# Conditions: fluorescence, no MgcRacGAP; series mostly up to 80 µM
row,Compound,IC50
1,COc1ccc(-c2nc(-c3ccc(O)cc3O)cs2)cc1OC,55.4 µM (active)
2,COc1cc(/C=C/C(=O)OCC(=O)NC(=O)NC(C)C)ccc1O,42.8 µM (active)
3,O=c1c2ccccc2sn1-c1ccc(F)cc1,inactive
4,CCc1ccc(/C(C)=N/NC(=O)CNC(=O)/C=C/c2ccco2)cc1,inactive
5,COc1ccccc1-n1c(=O)c2c3c(sc2n2c(=S)[nH]nc12)CCC3,44.9 µM (active)
6,COc1ccc(O)c(/C=N/NC(=O)c2c(C)nnn2-c2nonc2N)c1,inactive
7,COc1ccc(NC2CCCN(C(=O)c3ccc(C(C)=O)s3)C2)cc1 (centres undefined),80.4 µM (active)
8,Cc1cccn2c(=S)[nH]nc12,13.4 µM (active)
9,Cc1cc(OCCCCCN2CCCC2)ccc1Cl,inactive
10,COC(=O)c1ccc2c(c1)C(C)(C)C(/C=C/c1ccccc1O)=[N+]2C,inactive
11,O=S(=O)(/N=S1\CC=CCN1S(=O)(=O)c1ccccc1)c1ccccc1 (centres undefined),inactive
12,COc1cc(/C=N/Nc2cccc3cccnc23)cc(OC)c1O,inactive
13,CCN(CC)CCOc1ccc2c(c1)C(=NNC(=O)c1ccccn1)c1cc(OCCN(CC)CC)ccc1-2,inactive
14,CN(C)c1ccc2c(c1)C(=NO)c1ccccc1-2,42.8 µM (active)
15,O=C1C=CC(=O)N1c1ccc(Nc2ccccc2)cc1,34 µM (active)
16,CCOCCCNC(=O)/C(C#N)=C/c1ccc([N+](=O)[O-])o1,inactive
17,COc1ccc(Br)cc1CNc1ccc(O)cc1,54 µM (active)
18,Nc1c(Cl)ncnc1N/N=C/c1ccc(O)cc1,15.1 µM (active)
19,Oc1ccc(/C=N/Nc2nc(N3CCCC3)nc(N3CCCC3)n2)cc1O,48.3 µM (active)
20,COc1cc(/C(C)=N/NC(=O)C(O)(c2ccccc2)c2ccccc2)ccc1O,79.7 µM (active)
21,CC(C)(C)CC(C)(C)NCC(=O)Nc1c2c(nc3ccccc13)CCC2,inactive
22,CCOC(=O)COc1ccc2c(c1)C(=O)CC1(CCCCC1)O2,inactive
23,COCCCn1c(=S)[nH]c2sc3c(c2c1=O)CCCC3,30.9 µM (active)
24,CN(C)c1ccc(/C=N\Nc2ccccn2)cc1,33.4 µM (active)
25,CCOC(=O)c1[nH]c2ccccc2c1NC(=S)Nc1cc(C)ccc1C,39.4 µM (active)
26,CC(C)Oc1ccc(OCCn2c(=S)[nH]c3c(N)ncnc32)cc1,76.4 µM (active)
27,C=CCn1c(SCC(=O)c2ccc(O)c(O)c2)nnc1-c1cccc(OC)c1,68 µM (active)
28,Cc1ccc(CCC(=O)Nc2ccc(N(C)C)cc2)o1,57.5 µM (active)
29,CCCCCCCCCCCCCCCC(O)C[N+](C)(C)CCO (centres undefined),inactive
